# Source: PubChem BioAssay (NCI)
# This is part of a sample that, as a whole, favours compounds with a hit. Of some 83,000 tested, about 20% had one in any assay.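 Step 1: grow cells in 96-well plates. Step 2: add test compound at a single concentration. Step 3: incubate 48 h. Step 4: record percent growth.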 A number with no mark means an inactive call. The source made the active and inactive calls. The calls were made as follows: active = growth percent below 10; inactive = the rest.
# Legend:
# Test in all cases: NCI-60 one-dose screen, 48 h (100 = growth as untreated, 0 = no growth, -100 = all killed)
# Details in all cases: 10 µM unless noted
# RPMI-8226 leukemia = test system: RPMI-8226 leukemia
# OVCAR-8 ovarian = test system: OVCAR-8 ovarian
# OVCAR-5 ovarian = test system: OVCAR-5 ovarian
# OVCAR-4 ovarian = test system: OVCAR-4 ovarian
# SK-OV-3 ovarian = test system: SK-OV-3 ovarian
# IGROV1 ovarian = test system: IGROV1 ovarian
# OVCAR-3 ovarian = test system: OVCAR-3 ovarian
# HS 578T breast = test system: HS 578T breast
# NCI/ADR-RES ovarian = test system: NCI/ADR-RES ovarian
Compound,growth (RPMI-8226 leukemia),growth (OVCAR-8 ovarian),growth (OVCAR-5 ovarian) [%],growth (OVCAR-4 ovarian),growth (SK-OV-3 ovarian),growth (IGROV1 ovarian),growth (OVCAR-3 ovarian),growth (HS 578T breast),growth (NCI/ADR-RES ovarian)
COc1ccc(-c2cc(C(=O)N=Nc3c(O)[nH]c4ccc(Br)cc34)no2)cc1,107%,99.8%,99.8,103%,95.2%,100%,108%,95.7%,97.4%
O=C(N/N=C/c1c[nH]c2ccccc12)c1cc(-c2ccccc2)on1,90%,102%,97.5,85.6%,91%,87.2%,103%,94.4%,84.3%
O=C1NC(=S)N[C@H]1CC(=O)n1cnc2ccccc21,115%,104%,100,107%,111%,96.5%,110%,99.1%,96.5%
N#CCCN=Nc1c(O)[nH]c2ccc(F)cc12,109%,107%,97.7,90.4%,100%,101%,103%,97.9%,98.7%
Cc1cc(NS(=O)(=O)c2ccc(-c3cnc(C4CC4)o3)cc2)ccc1Cl,24.8%,12.9%,22,44.7%,32.4%,27.7%,-20.9% (active),11.9%,0.314% (active)
CSc1nc(Nc2cccc(NC(=O)CCl)c2)c(C#N)c(-c2cccc([N+](=O)[O-])c2)n1,-14.1% (active),37%,78.7,28.7%,95.5%,0.383% (active),6.67% (active),52%,56.7%
N#C/C(=C\c1ccc(-c2ccc(Cl)c(Cl)c2)o1)c1nc(-c2ccco2)cs1,63.6%,101%,55.7,37.6%,85.1%,40.5%,81.1%,97.4%,101%
N#Cc1c(-c2ccc(Cl)cc2)nc(N/N=C/c2cccc(Br)c2)nc1N1CCOCC1,56%,101%,82,95.6%,109%,83.6%,94.8%,82.1%,90.6%
C=CC(=O)Nc1cccc(-c2nc(SC)nc(NCCN3CCOCC3)c2C#N)c1,81.4%,83.1%,107,90.6%,108%,90.4%,97.8%,82.6%,95%
COc1cc(CNc2oc(-c3ccccc3)c(-c3ccccc3)c2C#N)cc(CN2CCN(C)CC2)c1O,2.73% (active),94.5%,63.8,55%,95.9%,71.2%,80.2%,70.5%,75.3%
CC(C)C1=C[C@@]23CC[C@@H]4[C@](C)(CCC[C@@]4(C)C(=O)N4CCCNCC4)[C@H]2C[C@@H]1[C@H]1C(=O)CCC(=O)[C@H]13,100%,96.6%,97.9,98.8%,107%,99.2%,115%,106%,94.9%
CSc1nc(NCCN2CCOCC2)c(C#N)c(-c2cccc([N+](=O)[O-])c2)n1,100%,97.4%,96.2,87.3%,97.8%,94.9%,109%,97.9%,95.7%
COc1cc2nc(N3CCCC3)nc(NCC3CCCCC3)c2cc1OC,-38.2% (active),12.1%,29.1,33.2%,77.4%,72.3%,13.1%,-33.5% (active),35.3%
CC(C)n1c(/C=C/[C@@H](O)C[C@@H](O)CC(=O)O)c(-c2ccc(F)cc2)c2ccccc21,53.2%,40.2%,85.8,90.4%,72.6%,34.3%,84.8%,55.1%,22.1%
COc1ccc(Nc2c3c4c(cccc4[nH]c2=O)C(=O)c2ccccc2-3)cc1,5.52% (active),13.1%,24.1,58.4%,-5.92% (active),-11.9% (active),-39% (active),-12.4% (active),0.0341% (active)
O=C(/C=C/c1cccc(Cl)c1)c1ccc(O)c(CN2CCN(c3cc4c(cc3F)c(=O)c(C(=O)O)cn4C3CC3)CC2)c1,4.11% (active),20.6%,52.6,79.5%,79.8%,48%,40.8%,41.3%,60.5%
COc1cc2nc(N3CCCC3)nc(NCc3ccccc3)c2cc1OC,12.7%,78.9%,80.4,57.2%,96%,90.4%,68.1%,73.7%,72.4%
COc1ccc(CCNc2nc(SC)nc(-c3cccc([N+](=O)[O-])c3)c2C#N)cc1OC,82.6%,61.6%,87.5,5.9% (active),72.7%,95.4%,102%,68.3%,68.4%
C=CCSSc1ncnc2c1ncn2C1OC(CO)C(O)C1O (stereo not given),-8.17% (active),20.1%,45.3,33.8%,7.46% (active),34.9%,29.1%,47.9%,28.4%

Compound,growth (RPMI-8226 leukemia),growth (OVCAR-8 ovarian),growth (OVCAR-5 ovarian) [%],growth (OVCAR-4 ovarian),growth (SK-OV-3 ovarian),growth (IGROV1 ovarian),growth (OVCAR-3 ovarian),growth (HS 578T breast),growth (NCI/ADR-RES ovarian)
CON1C(=O)CC[C@]2(C)[C@H]3CC[C@@H]4C([C@@]5(C)CCC(=O)O5)CC[C@@]4(C)[C@]3(C)CC[C@H]2C1(C)C (stereo not given in full),98.6%,102%,98.4,92.8%,104%,111%,110%,101%,97.1%
Cc1cc(C)c2nc3nc(C)cc(C)c3c(N)c2c1,-13.5% (active),45.3%,28.7,33.6%,25.4%,,26.5%,24.3%,30.9%
COc1ccc(C(=O)COc2ccc(/C=C3\Oc4ccc(OC)cc4C3=O)cc2)cc1,80.5%,,117,115%,102%,,103%,97.3%,109%
COc1cccc(-c2nn(C(C)(C)C)cc2-c2ccnc(NCCCNS(=O)(=O)c3cccc4ccccc34)c2)c1,103%,103%,,101%,110%,110%,108%,101%,101%
COc1ccc(/C=C(\C#N)C(=O)Nc2cccc(Nc3nc(SC)nc(-c4cccc([N+](=O)[O-])c4)c3C#N)c2)cc1OC,83.8%,102%,96.6,,99%,74.7%,112%,104%,104%
CC(=O)O[C@H]1CC[C@]2(C)[C@H]3CC=C4[C@@H]5CC(C)(C)CC[C@]5(C(=O)NCCNCCNCCN)CC[C@@]4(C)[C@]3(C)CC[C@H]2C1(C)C,-23.7% (active),,10,34.9%,101%,46.9%,-30.6% (active),92.2%,74.6%
C=CC(=O)Nc1cccc(-c2nc(SC)nc(NCc3ccccc3)c2C#N)c1,38.5%,39.8%,,48.5%,72.2%,57.3%,48.4%,51.8%,48.3%
C=CC(=O)Nc1cccc(-c2nc(SC)nc(Nc3ccccc3OC)c2C#N)c1,29.7%,34.5%,42.9,,91.8%,69.3%,23.4%,16.8%,29.3%
O=S(=O)(Nc1ccc(I)cc1F)c1ccc(-c2cnc(C3CC3)o2)cc1,71.1%,70%,,60.5%,71.5%,45.4%,16.1%,35.2%,28%
COc1cccc(-c2nn(C(C)(C)C)cc2-c2ccnc(NCCCNS(=O)(=O)c3ccc(C)cc3)c2)c1,99.3%,103%,105,,113%,111%,122%,103%,98.4%
N#Cc1c(N)n(CCNC(=O)c2ccccc2)c2nc3ccccc3nc12,179%,,79,114%,120%,76.3%,81.9%,179%,87.7%
CC[C@@H](C(=O)[C@@H](C)[C@@H](O)[C@H](C)[C@@H]1O[C@@H]([C@@H](CC)C(=O)O)CC[C@@H]1C)[C@H]1OC2(C=C[C@@H](O)[C@]3(CC[C@@](C)([C@H]4CC[C@](O)(CC)[C@H](C)O4)O3)O2)[C@H](C)C[C@@H]1C (stereo not given in full),,31.9%,,35.8%,30.2%,40.2%,14.6%,30%,29.6%
COc1cc(/C=C/c2cc(O)c3cc(C(C)=O)c(=O)oc3c2)cc2c1O[C@]1(C)CC[C@@H](O)C(C)(C)[C@H]1C2,-22.6% (active),84.4%,70.6,,64.2%,53.1%,84.6%,2.8% (active),83.6%
CC[C@H]1OC(=O)[C@H](C)[C@@H](O[C@H]2C[C@@](C)(OC)[C@@H](O)[C@H](C)O2)[C@H](C)[C@@H](O[C@@H]2O[C@H](C)C[C@H](N(C)C)[C@H]2O)[C@](C)(O)C[C@H](C)CN(C)[C@H](C)[C@@H](O)[C@]1(C)O,107%,,100,108%,97.4%,98.3%,96%,-29.8% (active),95.2%
COc1ccc2c(c1)O/C(=C\c1cccc(OCC(=O)Nc3nc4c(s3)CCCC4)c1)C2=O,49.6%,-23.4% (active),103,62.4%,90.9%,,41.5%,84%,-9.46% (active)
N#CCCN=Nc1c(O)[nH]c2ccc([N+](=O)[O-])cc12,105%,,97,105%,86%,99.6%,103%,103%,104%
CSc1nc(Nc2cccc(NC(=O)/C(C#N)=C/c3c(Cl)cccc3Cl)c2)c(C#N)c(-c2cccc([N+](=O)[O-])c2)n1,26.8%,53.6%,67.5,49.7%,99.2%,29.2%,31%,66.9%,60.5%
C[n+]1ccccc1/C=C/c1ccc2cccc(O)c2n1,105%,,51.5,112%,39.1%,105%,112%,108%,109%
